According to ChEMBL document CHEMBL3433997, “St. Jude Leishmania screening dataset” (2016):
Values joined by “and” are separate entries in the source; they are usually repeats but may differ in a detail not shown here. Equal values may be shown once.

Each compound was assayed against Glucose transporter (Leishmania mexicana) (UniProt O61059) (assay: ST_JUDE_LEISH: Cytotoxicity at 2uM final concentration against transgenic Leishmania Mexicana promastigotes LmGT2 that are glucose transport deficient and complemented with the L. Mexicana glucose transporter 2. Activity is measured by DNA content using SYBR green in vitro).
Assay type: functional
Compound `CC(NC(=O)c1ccc(O)c(-c2ccc(Cl)c(Cl)c2)c1)C(=O)NCCN1CCOCC1` (stereo not given) has an inhibition of 3.62%.
Compound `O=C(/C=C/c1ccc(Cl)c(Cl)c1)NCC[C@@H]1C[C@H]1CCN1CCC(c2c[nH]c3ccccc23)CC1` has an inhibition of 6.24%.
With `COC(=O)C1(NC(=O)c2ccc(-n3nc(C)c(-c4ccccc4)c3N)cc2)CCCC1` the inhibition was 2.55%.
For `Cc1ccc(CON2C(N)=NC(N)=NC2(C)C)c(Cl)c1.Cc1ccc(CON2C(N)=NC(N)=NC2(C)C)cc1Cl`, the inhibition was 1%.
`O=C(C=Cc1ccc(Cl)c(Cl)c1)NCCCCCN1CCC(CCNS(=O)(=O)c2ccc(Br)cc2)CC1` gave an inhibition of 2.53%.
Compound `COc1ccc2[nH]ccc(=NN=Cc3ccc(Cl)cc3)c2c1` has an inhibition of 0.32%.
`Cc1[nH]c(C)c(-c2ccc(Oc3ccc(F)cc3)cc2)c(=O)c1Cl` showed an inhibition of 3.79%.
For `O=C(NC1CCN(Cc2ccccc2)CC1)c1cc(-c2ccncc2)nc2ccc(Cl)cc12`, the inhibition was 0.14%.
`COC(=O)c1ccc(C2OC3(C(=O)c4ccccc4C3=O)C(OC)=C2Cl)cc1C(C)=O` (stereo not given) gave an inhibition of -0.7%.
For `O=C(NC1CCCCC1)N(Cc1ccc(-c2ccc(CNCc3ccc4c(c3)OCO4)cc2)cc1)C1CCN(Cc2ccccc2)CC1`, the inhibition was 1.56%.
Compound `O=C(NC1CCN(Cc2ccccc2)CC1)c1cc(-c2cccnc2)nc2ccc(Cl)cc12` has an inhibition of 8.35%.
Compound `CC(C)CNCc1cccc(-c2ccc(CNc3ccc(C(=O)c4ccccc4)cc3)cc2)c1` has an inhibition of -1.03%.
In the case of `CCCN(CCC)C(C)CCC(C)Nc1c2ccc(Cl)cc2nc2ccc(OC)cc12` (stereo not given), the inhibition is reported as 2.82%.
In the case of `O=C(/C=C/c1ccc(Cl)cc1Cl)N1CCC(CCN2CCC(c3c[nH]c4ccccc34)CC2)CC1`, the inhibition is reported as 5.09%.
With `Cc1ccccc1OCC(O)CNC1CCC(NCC(O)COc2ccccc2C)CC1` (stereo not given) the inhibition was 5.8%.
Compound `COc1ccc(C(=O)Nc2nonc2-c2ccc(OC)c(OC)c2)cc1Cl` has an inhibition of -0.55%.
Work on `O=C(Nc1ccc([N+](=O)[O-])cc1)c1nn(-c2ccccc2)cc1/N=C/c1cccc(O)c1` yielded an inhibition of -1.45%.
In the case of `CCCCSc1c(CNCCCCCCNCc2ccc3ccccc3c2SCCCC)ccc2ccccc12`, the inhibition is reported as 0.58%.
Work on `CCn1c(-c2nonc2N)nc2c(-c3cccc(NC(=O)NC45CC6CC(CC(C6)C4)C5)c3)ncc(OCCCN)c21` yielded an inhibition of 2.53%.
With `Cc1csc2nc(-c3ccccn3)nc(Nc3ccncn3)c12` the inhibition was 1.79%.
`CC1CN(Cc2ccc(-c3ccc(-c4nc5cc(F)ccc5[nH]4)cc3)cc2)CC(C)O1` (stereo not given) showed an inhibition of 3.77%.
`Nc1cnc(C#Cc2cc3ncnc(N(CCN4CCOCC4)c4ccc(OCc5cccc(F)c5)c(Cl)c4)c3s2)cn1` was tested, and the inhibition was -3.58%.
`COc1cccc(CNC[C@@H](O)[C@H](Cc2ccccc2)NC(=O)c2cc(N3CCCC3=O)c3[nH]cc(C(C)C)c3c2)c1` showed an inhibition of 2.36%.
For `COc1cc(Nc2nccc(Nc3ccc4c(C)n[nH]c4c3)n2)cc2ccccc12`, the inhibition was -0.29%.
`CC(=O)Nc1cccc(C(=O)Nc2ccc(-c3cccc(-c4nc5cccc(C)c5[nH]4)c3)cc2)c1` showed an inhibition of 0.36%.
For `COc1cc(OC)c(OC)cc1C=NN=c1cc(C)[nH]c2ccccc12`, the inhibition was -1.17%.
Compound `Cn1cncc1CCCN(Cc1ccc(-c2ccc(C(F)(F)F)cc2)cc1)C(=O)Cn1c(CCc2cccc(F)c2F)cc(=O)c2cccnc21` has an inhibition of 1.5%.
`CC(C)(C)c1cc(C(=O)N2CCN(c3ccc(C(F)(F)F)cn3)CC2)n(Cc2ccc(F)cc2)n1` gave an inhibition of -1.88%.
Compound `Clc1cc(Nc2ncnc3sc(C#C[C@H]4CCCN4)cc23)ccc1OCc1cccnc1Cl` has an inhibition of 3.35%.
With `CCc1ccc(OCCCON2C(=N)N=C(N)NC2(C)C)cc1` the inhibition was 3.21%.
With `COCCNC(=O)c1ccc(OC2CCN(Cc3ccc(F)c(F)c3)CC2)c(Cl)c1` the inhibition was -2.21%.
Compound `O=C(Nc1cccc2ccccc12)N1CCC(NS(=O)(=O)c2cccc(C(F)(F)F)c2)CC1` has an inhibition of 0.91%.
With `CN(Cc1cnc2nc(N)nc(N)c2n1)c1ccc(C(=O)N[C@@H](CCC(=O)O)C(=O)O)cc1` the inhibition was -0.37% and 1.34% and 3.42%.
With `COc1ccc2nccc([C@@H](O)CN3CCC(NC(=O)/C=C/c4cccc(C)c4)CC3)c2c1` the inhibition was 3.43%.
With `Cc1ccc(-c2cc(C(=O)Nc3ccc(S(=O)(=O)N4CC(C)OC(C)C4)cc3)[nH]n2)c(O)c1` (stereo not given) the inhibition was 3.48%.
Work on `COc1ccc(NC(=O)[C@H](Cc2ccccc2)Nc2cc(C)nc(Nc3ccccc3)n2)cc1` yielded an inhibition of 10.4%.
For `Cn1cc(CN2CCCC(COC(c3ccccc3)c3ccccc3)C2)cn1` (stereo not given), the inhibition was 2.57%.
With `Cc1nnsc1C(=O)Nc1ccc(-c2ccc(-c3nc4ccccc4[nH]3)s2)cc1` the inhibition was 1.47%.
Work on `Cc1[nH]c(C)c(-c2ccc(CCc3cccc(C(F)(F)F)c3)nc2)c(=O)c1Cl` yielded an inhibition of 0.88%.
In the case of `CC(C)C(=O)Nc1c(F)cc(F)cc1CCc1ccc(O)cc1`, the inhibition is reported as 5.01%.
